# Assay results as given in PubChem BioAssay (NCI).
# Compounds without any hit were thinned out: in the full panel of roughly 79,000, 15% have a hit. Unmarked numbers belong to inactive results. Calls of active or inactive are those of the source. Cut-off read from the data, not from the text of the source: active = growth inhibition above about 70%; inactive = the rest.
# How the values were obtained:
# [1] = NCI Yeast Anticancer Drug Screen. Data for the rad50 strain (AID 155);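 note: 0% = growth of vehicle-only cultures of the same strain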; conditions: S. cerevisiae rad50 strain growth inhibition, hits give high values
# In short: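 A DNA repair-deficient yeast mutant serves as the test organism; compound-induced growth inhibition is calculated against vehicle-treated cells.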
# [2] = NCI Yeast Anticancer Drug Screen. Data for the mec2-1 strain (AID 157); conditions: S. cerevisiae mec2-1 strain, hits give high values
# In short: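 Mutant yeast (mec2-1) grown with compound; growth inhibition relative to vehicle control reported.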
# [3] = NCI Yeast Anticancer Drug Screen. Data for the sgs1 mgt1 strain (AID 161);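 note: 0% = growth of cultures given vehicle only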; conditions: S. cerevisiae sgs1 mgt1 strain, hits give high values
# In short: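 Growth of a repair-deficient yeast mutant was monitored after compound treatment and expressed as inhibition relative to vehicle-treated cultures.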
# [4] = NCI Yeast Anticancer Drug Screen. Data for the cln2 rad14 strain (AID 165);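 note: 0% = growth equal to vehicle treated cultures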; conditions: S. cerevisiae cln2 rad14 strain, hits give high values
# In short: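 Readout is yeast growth inhibition versus vehicle-treated controls, using a strain with cln2 and rad14 alterations exposed to compound.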
# [5] = NCI Yeast Anticancer Drug Screen. Data for the bub3 strain (AID 167); conditions: S. cerevisiae bub3 mutant strain, hits give high values
# In short: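 Inhibition values come from growth of compound-treated mutant yeast normalised to vehicle-treated controls.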
# [6] = NCI Yeast Anticancer Drug Screen. Data for the mlh1 rad18 strain (AID 175); conditions: S. cerevisiae mlh1 rad18 strain growth inhibition, hits give high values
# In short: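 Genetically defined yeast (DNA repair-deficient) exposed to compounds; growth inhibition determined relative to vehicle.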
# [7] = at 5.0 µM (retest, dose inferred, filed as 0.5)
# [8] = at 50.0 µM (retest, dose inferred, filed as 5.0)
Structure (SMILES),"growth inhibition [1, 7]","growth inhibition [1, 8]",growth inhibition ([1]; at 50.0 µM),"growth inhibition [2, 7]","growth inhibition [2, 8]",growth inhibition ([2]; at 50.0 µM),"growth inhibition [3, 7]","growth inhibition [3, 8]",growth inhibition ([3]; at 50.0 µM),"growth inhibition [4, 7]","growth inhibition [4, 8]",growth inhibition ([4]; at 50.0 µM),"growth inhibition [5, 7]","growth inhibition [5, 8]",growth inhibition ([5]; at 50.0 µM),"growth inhibition [6, 7]","growth inhibition [6, 8]",growth inhibition ([6]; at 50.0 µM)
O=C1CSC(c2c[nH]c3ccccc23)N1c1cccc(Cl)c1 (stereo not given),10%,93% (active),85.8% (active),8%,97% (active),87.7% (active),16%,87% (active),87.3% (active),6%,95% (active),87% (active),16%,97% (active),88.5% (active),-5%,97% (active),84.5% (active)
O=C1CSC(=S)N1Cc1ccncc1,2%,38%,39.1%,-14%,37%,40.9%,-8%,25%,57.5%,24%,31%,18.6%,12%,29%,65.5%,-16%,71% (active),39.3%
O=C(/C=C/c1ccccc1)CCN1CCOCC1,21%,99% (active),91.3% (active),26%,99% (active),85.3% (active),22%,100% (active),86.5% (active),0%,84% (active),88.7% (active),35%,100% (active),88.8% (active),32%,99% (active),84.7% (active)
S=C(NCc1ccccc1)[S][Sb]([S]C(=S)NCc1ccccc1)[c]1ccccc1,1%,95% (active),95.8% (active),2%,97% (active),88.4% (active),-138%,93% (active),96% (active),-6%,89% (active),69.8%,-11%,93% (active),84.5% (active),6%,87% (active),97.3% (active)
O=[N+]([O-])c1ccccc1C(c1ccc2ccccc2c1O)N1CCOCC1 (stereo not given),99% (active),95% (active),97.5% (active),100% (active),97% (active),97.8% (active),99% (active),98% (active),94.8% (active),78% (active),96% (active),97% (active),99% (active),97% (active),95.8% (active),98% (active),97% (active),95.4% (active)
